Experiments:
Assay type in all cases: functional
[1] = molecular target: Solute carrier family 2, facilitated glucose transporter member 1 (Homo sapiens) (UniProt P11166); assay: ST_JUDE_LEISH: Cytotoxicity at 2uM final concentration against transgenic Leishmania Mexicana promastigotes LmGLUT1 that are glucose transport deficient and complemented with the human glucose transporter GLUT1. Activity is measured by DNA content using SYBR green in vitro
[2] = molecular target: Hexose transporter 1 (Plasmodium falciparum) (UniProt O97467); assay: ST_JUDE_LEISH: Cytotoxicity at 2uM final concentration against transgenic Leishmania Mexicana promastigotes LmPfHT that are glucose transport deficient and complemented with the Plasmodium falciparum hexose transporter. Activity is measured by DNA content using SYBR green in vitro
[3] = molecular target: Glucose transporter (Leishmania mexicana) (UniProt O61059); assay: ST_JUDE_LEISH: Cytotoxicity at 2uM final concentration against transgenic Leishmania Mexicana promastigotes LmGT2 that are glucose transport deficient and complemented with the L. Mexicana glucose transporter 2. Activity is measured by DNA content using SYBR green in vitro

Chain of Solute carrier family 2, facilitated glucose transporter member 1 (Homo sapiens) (P11166 whole entry): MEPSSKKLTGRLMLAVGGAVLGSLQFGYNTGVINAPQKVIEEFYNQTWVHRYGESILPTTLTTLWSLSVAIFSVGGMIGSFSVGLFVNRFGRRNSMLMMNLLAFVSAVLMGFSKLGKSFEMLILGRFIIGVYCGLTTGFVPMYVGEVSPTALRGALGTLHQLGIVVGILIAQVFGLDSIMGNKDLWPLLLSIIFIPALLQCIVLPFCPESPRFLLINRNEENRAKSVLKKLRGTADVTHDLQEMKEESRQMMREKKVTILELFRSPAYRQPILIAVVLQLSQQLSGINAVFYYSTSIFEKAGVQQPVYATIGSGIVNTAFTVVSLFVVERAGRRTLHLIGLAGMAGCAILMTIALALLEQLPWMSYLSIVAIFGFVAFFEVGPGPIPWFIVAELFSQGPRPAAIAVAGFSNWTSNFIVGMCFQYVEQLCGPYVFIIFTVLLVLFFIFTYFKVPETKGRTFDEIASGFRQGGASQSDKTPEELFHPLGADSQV

Row | Structure (SMILES) | inhibition [1] | inhibition [2] | inhibition [3]
1 | Cc1ccc(F)cc1-c1cc(N2CCCN(C(=O)c3ccc(Br)o3)CC2)ncn1 | 0.81% | 0.93% | -0.08%
2 | CC(C)C[C@H](NC(=O)c1cc2ccccc2s1)C(=O)N[C@H]1CCN(Cc2ccc(I)c(OCCN3CCCC3)c2)C1 | -0.35% | -1.55% | -0.29%
3 | Cc1cc(OC(C)C(=O)N2CCc3ccccc32)ccc1Cl (centres undefined) | 4.58% | 3.8% | 6.71%
4 | N=C(N)NN=CC(=O)Nc1ccc(Cl)cc1 | 7.68% | 11.3% | 8.24%
5 | CCN(CC)CCN(Cc1ccc(-c2ccc(C(F)(F)F)cc2)cc1)C(=O)Cn1cc(CCCCc2cccc(F)c2F)c(=O)c2ccccc21 | 7.95% | 6.93% | 10.4%
6 | Cc1c(C(C)(C)C)ccc2nc(N)nc(N)c12 | 64% | 63.5% | 56.6%
7 | COc1ccccc1CNc1ncc(-c2ccsc2)c(-c2nccs2)n1 | 0.14% | 0.8% | -0.05%
8 | CCOC(=O)C(C#N)NC(=O)C=Cc1ccccc1 (centres undefined) | 7.73% | 6.93% | 5.14%
9 | Cc1ccccc1Cn1c(CN2CCC(C(=O)NC3CC3)CC2)cc2ccccc21 | 2.57% | 1.99% | 5.38%
10 | Cc1cc(-c2cccc(CNCc3ccc(F)cc3)c2)ccc1S(=O)(=O)NCCN1CCCC1 | -0.89% | 0.36% | 0.1%
11 | CC(C)COc1ccc(Cl)cc1Cc1nc(-c2nc3ccc(CN(C)C)cc3[nH]2)co1 | 4.88% | 4.73% | 4.57%
12 | CN(C)CCNC(=O)c1cccc(-c2cnc3ccc(NCc4ccc(Cl)c(Cl)c4)nn23)c1 | 8.3% | 8.99% | 7.6%
13 | CCSc1ccccc1COc1c(C)nc(N)nc1N | 6.84% | 6.09% | 2.41%
